CHO-K1 Ca antag = M1 antagonist counterscreen hit in parental CHO-K1 cells; ATP-induced calcium, Fluo-8 fluorescence; inhibition, % at 3 µM; hit rate 0.6% among 360,000; AID 602250;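 active = inhibition above a per-plate cutoff, the plate's mean sample inhibition plus 3 SD, cut at about 24% in these data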;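 note: 0% = DMSO plus EC80 ATP and 100% = DMSO alone without ATP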
M1 antag = blocks human M1 muscarinic receptor | CHO-K1 hM1, Fluo-8 calcium fluorescence, ACh EC80 antagonist | hit rate 1.3% among 360,000 | inhibition, % at 3 µM | P11229 | AID 588852;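 active = percent inhibition above its own plate's cutoff, namely the mean of that plate's compound wells plus 3 SD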;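 note: peak over basal fluorescence ratio during 140 s after agonist addition; 0% = ACh EC80 plus DMSO and 100% = DMSO alone without agonist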
Target sequence (P11229 whole entry, looked up): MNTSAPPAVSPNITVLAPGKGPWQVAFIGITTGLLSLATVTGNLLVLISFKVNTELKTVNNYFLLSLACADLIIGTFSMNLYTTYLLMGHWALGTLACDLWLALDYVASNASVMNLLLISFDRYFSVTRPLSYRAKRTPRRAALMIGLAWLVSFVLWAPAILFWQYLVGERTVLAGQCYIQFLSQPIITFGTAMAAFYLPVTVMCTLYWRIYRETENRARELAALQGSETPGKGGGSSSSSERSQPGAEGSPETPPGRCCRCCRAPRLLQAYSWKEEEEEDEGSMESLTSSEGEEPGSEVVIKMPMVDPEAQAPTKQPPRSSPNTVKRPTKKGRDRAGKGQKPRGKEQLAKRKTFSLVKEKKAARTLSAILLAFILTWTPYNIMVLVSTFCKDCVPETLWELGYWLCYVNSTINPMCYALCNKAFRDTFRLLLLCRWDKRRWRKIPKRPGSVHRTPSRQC
CHRM1 PAM = potentiates human M1 receptor response to acetylcholine; P11229; CHO-K1 hM1, Fluo-8 calcium fluorescence, ACh EC20; 0% = ACh EC20, 100% = maximal ACh; activation, % at 3 µM; hit rate 0.088% among 360,000; AID 588819; in the data active = activation above about 19%, passing the limit was not always enough
CHO-K1 Ca PAM = counter-screen for M1 PAMs: effect in parental CHO-K1 cells; hit rate 0.02% among 360,000; activation, % at 3 µM; ATP EC20, Fluo-8 calcium fluorescence; 0% at ATP EC20, 100% at ATP max; AID 602247;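 active = activation above the run cutoff, the mean activation of all test compounds plus 3 SD, cut at about 40% in these data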;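 note: peak over basal fluorescence ratio in a 140 s read after ATP addition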
CHRM1 agonist = human M1 muscarinic receptor agonism | CHO-K1 hM1, Fluo-8 calcium fluorescence, agonist mode; 0% DMSO, 100% acetylcholine EC100 | activation, % at 3 µM | hit rate 0.33% among 360,000 | AID 588814;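 active = activation above the run's mean compound activation plus 3 SD, cut at about 16% in these data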;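 note: peak over basal fluorescence ratio within a 140 s kinetic read after compound addition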
M1 ag parental = M1 agonist counterscreen hit in parental CHO-K1 cells; Fluo-8 calcium fluorescence; scaled to maximal ATP response, vehicle zero; AID 602248; activation, % at 3 µM; hit rate 0.48% among 360,000; in the data active = activation above about 15%;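 note: untransfected CHO-K1 host cells lacking M1 receptor as counterscreen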
Numbers without * were called inactive; . = no result shown. Sampled rows, rich in hits. Any-hit rate of the full collection: about 2.4%.

SMILES	CHO-K1 Ca antag	M1 antag	CHRM1 PAM	CHO-K1 Ca PAM	CHRM1 agonist	M1 ag parental
Cc1cc(C)c2c(=O)[nH]c(SCC(=O)N3CCOCC3)nc2n1	17	12	-4	0	-3	17*
CCc1ccccc1NC(=O)N1CCc2ccccc2C1	3	-3	4	0	1	19*
CC(O)CN(C)CC/C=C1/c2ccccc2CSc2ccccc21 (stereo not given)	8	63*	-24	-7	-10	1
COCCNC(=O)NC(=O)CN1CCCc2ccccc21	7	0	4	-7	-11	0
COc1cccc(CN2CCN(Cc3[nH]c4ccccc4c3C)CC2CCO)c1 (stereo not given)	0	-1	3	-1	-7	22*
Cc1ccccc1NC(=O)CC(=O)Nc1ccccc1C	-8	2	0	7	-3	1
Cc1ccc(NC(=O)Cc2nn(C)c(=O)c3ccccc23)cc1F	8	11	-15	1	6	10
O=C1C2CSCN2C(=O)CN1CCCN1CCN(C(c2ccccc2)c2ccccc2)CC1 (stereo not given)	9	62*	-26	0	-9	-1
OC(c1ccco1)c1nc(-c2ccc(F)c(Cl)c2)cs1 (stereo not given)	-12	-13	5	2	0	1
Cc1noc(NS(=O)(=O)c2ccc(NC(=O)c3ccccc3NS(=O)(=O)c3ccc(F)cc3)cc2)c1C	-6	-4	7	20	-2	2
COc1cccc(C(c2nnnn2C2CCCC2)N2CCN(C/C=C/c3ccccc3)CC2)c1OC (stereo not given)	-15	54*	-25	16	-6	0
Cc1ccc(NC(=O)CN2C(=O)C3C4C=CC(C4)C3C2=O)cc1S(=O)(=O)N(C)C (stereo not given)	-7	-8	10	25	-10	2
CCCn1cc(S(=O)(=O)c2ccc(F)cc2)c(=O)c2cc(OCC)ccc21	-21	-17	10	18	-3	3
COC(=O)c1c(C)[nH]c(C(=O)C(C)OC(=O)c2cc(C)oc2C)c1C (stereo not given)	11	28*	-16	-25	-1	7
O=C(Nc1ccccc1)OCCCCCOC(=O)Nc1ccccc1	26*	-6	-4	0	-5	9
CCOc1ccc2nc(NCCCNS(=O)(=O)c3ccccc3)c(C#N)cc2c1	6	-2	6	11	-3	1
COc1ccc(Oc2c(C)oc3c(CN(C)C)c(O)ccc3c2=O)cc1	-15	32*	-22	10	-14	0
CCCCN(CCCC)CCNC(=O)CN1C(=O)CSc2ccc(S(=O)(=O)N3CCOCC3)cc21	-13	87*	-24	7	-6	0
O=C(Cc1ccccc1)N1CCN(C(=O)c2ccc([N+](=O)[O-])cc2)CC1	-9	-8	3	6	-10	0
CCCCN1CC[C@H]2C=CC[C@@H](C(=O)Nc3ccccc3)[C@H]2C1=O	-8	-10	6	1	-3	0
CCN1CCN(C(=O)C(C)Nc2cc(Cl)c(OC)cc2OC)CC1 (stereo not given)	-10	-4	4	-2	-3	0
Nc1ccc(S(=O)(=O)N2CCCC2)cc1	-3	-6	2	14	-5	1
COC(=O)c1nn(-c2ccc(OC)cc2)c(=O)cc1NN	-19	59*	-19	16	-11	0
CCn1c(Cc2ccc(OC)cc2)nnc1SCC(=O)Nc1cccc(C(=O)OC)c1	-10	-7	10	16	-5	1
CCOC(=O)N1CCN(C(=O)Cc2c(C(=O)O)n(C)c3ccccc23)CC1	-13	-5	1	18	28*	0
SMILES	CHO-K1 Ca antag	M1 antag	CHRM1 PAM	CHO-K1 Ca PAM	CHRM1 agonist	M1 ag parental
CC(=O)[C@@]1(O)[C@H](C)CC2C3CC=C4CC(OP(=O)(O)O)CC[C@]4(C)C3CC[C@@]21C (stereo not given in full)	-17	-9	-3	15	-11	1
Cc1c(NC(=O)C(C)OC(=O)c2c3c(nc4ccccc24)CCC3)c(=O)n(-c2ccccc2)n1C (stereo not given)	-4	-2	2	13	-12	1
CCOC(=O)c1ccccc1NC(=O)CN1C(=O)NC(C)(CCc2ccccc2)C1=O (stereo not given)	-9	13	-1	-3	-2	1
C/C(=N\NC(=O)c1nnn(-c2nonc2N)c1CN1CCC(C)CC1)c1ccc(Br)cc1	-1	-6	3	5	-1	0
O=C(CN1C(=O)COc2ccccc21)c1ccc(Cl)cc1	30*	28	-9	-8	-3	0
COc1ccccc1CNc1nc(NCc2ccccc2)nc2ccsc12	24*	26	-14	-16	6	3
CSc1cccc(NC(=O)Nc2ccc(Cl)cc2)c1	26*	19	-11	-3	3	12
COc1cc(/C=C2\SC(=S)N(C(Cc3ccccc3)C(=O)O)C2=O)ccc1O (stereo not given)	3	-2	1	-8	7	15*
Cc1ccccc1NC(=O)C1CCCN(S(=O)(=O)c2ccc3c(c2)C(C)(C)C(=O)N3C)C1 (stereo not given)	30*	-1	1	-3	-2	0
COc1ccc(C(c2c(C)n(C)n(-c3ccccc3)c2=O)c2c(C)n(C)n(-c3ccccc3)c2=O)cc1OC	-3	-8	7	0	-3	0
CC1=C(C(=O)OCCC(C)C)C(c2ccc3c(c2)OCO3)NC(=O)N1 (stereo not given)	0	9	-5	1	-6	1
CCC(=O)c1ccc(OCc2ccccc2)c(OC)c1	-14	-11	5	17	-9	0
Cc1nc2nc(SCC(=O)NCCCN3CCCCC3)nn2c(C)c1Cc1ccccc1	-2	14	-18	-6	-11	0
COCCN(CC(=O)Nc1cccc(C)c1C)C(=O)c1cc(-c2cccs2)nn1-c1ccccc1	2	18	-11	-20	-3	4
CC1c2cc3c(cc2CCN1CC(=O)Nc1ccc(S(=O)(=O)N2CCCC2)cc1)OCCCO3 (stereo not given)	-5	102*	-41	7	-13	5
CCOCCCn1cc(C(=O)c2cc(Br)ccc2O)cc(C#N)c1=O	-5	-4	12	11	-4	3
Cc1ccc(C)c(NC(=O)Cc2coc3cc4c(cc23)CCC4)c1	-1	8	28*	-1	-3	0
S=C(NCc1ccncc1)Nc1ccc(Cl)c(Cl)c1	7	12	-6	4	6	12
C/C(=N\OCC(=O)Nc1nc2ccccc2s1)c1ccccc1	-14	-6	6	24	-2	1
O=C(Nc1ccc(Oc2ccccc2)cc1)c1csc([C@H]2C[C@H](O)[C@@H](CO)O2)n1	1	32*	-16	-5	3	14

Compound activity (PubChem BioAssay)
